Source: PubChem BioAssay
Vaccinia pol inh – inhibitors of vaccinia virus processive DNA synthesis (E9 polymerase). in vitro processive DNA synthesis, absorbance read-out; stronger effect = lower value. normalized absorbance, % (concentration not given with the values). 46,000 tested, 0.94% active. AID 493162; in the data active means normalized absorbance mostly below about 85%, no sharp cut-off; inactive means mostly above about 86%
Of the large screens only hits and unclear results are named; the others gave an inactive call. Many of the other results were omitted from the sample, so hits are more common in it than they were.

COc1ccc(-c2ccc(/C=C(\C#N)c3ccccc3)o2)cc1	none
CN1C/C(=C\c2ccc(O)cc2)C(=O)/C(=C/c2ccc(O)cc2)C1	none
Cc1ccc(N=Cc2ccc3ccccc3n2)cc1	none
CC(=O)Nc1ccc2oc(=O)ccc2c1	none
CCOC(=O)c1c(C)n(-c2ccc(OC)cc2)c2ccc(OC)cc12	none
C=CCNC(=O)c1cc(-c2cccs2)nc2ccccc12	none
Cc1ccc(OCC(=O)NC(Cc2c[nH]c3ccccc23)C(=O)O)cc1 (configuration not stated)	none
CCn1cc(C(=O)NN)c(=O)c2cc(F)c(N3CCCC3)cc21	none
COc1ccc2nc(C)cc(Nc3ccccc3)c2c1	Vaccinia pol inh 81
O=C(NC1(C(F)(F)F)Oc2ccccc2O1)N1CCCc2ccccc21	none
CC(C)C(C)(C#N)Nc1ccccc1 (configuration not stated)	none
O=C(NO)c1cccc2c1-c1ccccc1/C2=N/O	none
CCCN(CCC)C(=O)CSc1nc2ncccc2[nH]1	none
CCc1ccc(S(=O)(=O)c2cn(CC)c3ccccc3c2=O)cc1	none
CCC(=O)N/C(N)=N\c1nc(C)c2ccccc2n1	none
COC(=O)c1c(NC(=O)c2ccc(OC)cc2)sc2c1CCN(C)C2	none
COC(=O)c1cc2c(Cl)nc3ccc(C)cc3c2s1	none
CC(C(=O)O)N1C(=O)/C(=C/c2ccccc2Cl)SC1=S (configuration not stated)	none
Cc1c(C(=O)O)oc2ccccc12	none
OC(CN1CCNCC1)Cn1c2ccccc2c2cc(Br)ccc21 (configuration not stated)	Vaccinia pol inh 56
Cn1cc(-c2ccccc2C(=O)O)c(=O)c2ccccc21	none
N#Cc1ccsc1NC(=O)c1ccco1	none
N#Cc1ccsc1NC(=O)c1ccc2ncsc2c1	none
O=C(NCCN1CCCC1)C1=Cc2sc3c(c2CS1)CCCC3	Vaccinia pol inh 74
CC(=O)Nc1ccc(N=Cc2ccc(C)cc2)cc1	none
Cc1ccc(C2CCN(C(=S)Nc3ccccc3C)C2)cc1 (configuration not stated)	none
O=C(O)CNC(=S)N(Cc1cccs1)C1CCCCC1	none
Cc1ccc(CC2SC(=O)NC2=O)cc1Cl (configuration not stated)	none
CCOC(=O)c1c(C)n(Cc2ccccc2)c2ccc(OC(C)=O)cc12	none
O=C(CBr)c1ccc2ccccc2c1	none
Cc1cc(/C=C2/NC(=O)N(Cc3ccc(Br)cc3)C2=O)c(C)n1-c1ccc2c(c1)OCO2	none
COC(=O)c1cc2sccc2n1C(C)C(=O)Nc1cc(Cl)ccc1C (configuration not stated)	none
CCn1cc(C(=O)O)c(=O)c2cnc(N3CCNCC3)nc21	none
COC(=O)c1c2c(n3cc4ccccc4cc13)C(=O)c1ccccc1C2=O	none
O=C(O)CNC(=S)N(Cc1ccccc1)Cc1cccs1	none
CC1CCN(C(=O)c2cc3nc(-c4ccco4)cc(C(F)(F)F)n3n2)C2CCCCC12 (configuration not stated)	none
COC(=O)c1noc(C)c1C(=O)/C=C/N(C)C	Vaccinia pol inh 40
N#Cc1ccccc1Nc1ccnc(C(F)(F)F)c1	none
Cc1ccc(S(=O)(=O)N2CC=C(c3ccccc3)CC2)cc1F	none
CC1CCN(S(=O)(=O)c2ccc(/C=C/C(=O)O)cc2)CC1	none
COc1ccc(C(=O)CSc2nnc(-c3ccco3)c(-c3ccco3)n2)cc1	Vaccinia pol inh 68
COC(=O)/C=C1\S/C(=N\S(=O)(=O)c2ccccc2)N(c2ccccc2)C1=O	none
CC(=O)OCc1cnn(-c2ccccc2)n1	none
Cc1nc2cc3ccccc3cc2c(=O)n1CCCNC1CCCCC1	none
COc1ccc(C(=O)CSc2nc3ccccc3s2)cc1	none
CCOC(=O)c1c(C)n(C)c2ccc(OCCN(C)C)cc12	Vaccinia pol inh 65
CCN(CC)CCNc1ccc(CO)c2sc3ccccc3c(=O)c12	Vaccinia pol inh 60
COc1ccc(N=c2cc(-c3ccc(OC)cc3)oc3ccc(O)cc23)cc1	Vaccinia pol inh 63
CN1C(=O)/C(=C/c2ccccc2Cl)Sc2ccc(C(=O)O)cc21	Vaccinia pol inh 46
CN(CC(O)Cn1c2ccccc2c2ccccc21)S(=O)(=O)c1ccc(Cl)cc1 (configuration not stated)	none
COc1ccc2nc(-c3ccccc3)cc(C(=O)O)c2c1	none
Cc1nc2ccc(-n3cccc3)cc2o1	none
COc1ccc(/C=C/C2=CCN(Cc3ccccc3)CC2)cc1	none
CCOc1ccc(/C=C2\SC(=S)N(CC(=O)N3CCCc4ccccc43)C2=O)cc1	none
O=C(c1ccco1)N(Cc1nc(-c2ccccc2)no1)C1CCCCC1	none
CC(=O)N[C@@H](Cc1c[nH]c2ccccc12)C(=O)O	none
C[C@@]1(C(=O)O)CC[C@]2(C)CC[C@]3(C)C4=CC=C5C=C(O)C(=O)C=C5[C@]4(C)CC[C@@]3(C)[C@@H]2C1	Vaccinia pol inh 77
COc1cc(CN(C(=O)/C(=C/c2cccnc2)NC(=O)c2ccccc2)C2CCCCC2)ccc1O	none
Cc1ccc2cc(NC(=O)C3CC(=O)N(CCc4ccc(Cl)cc4)C3)ccc2n1 (configuration not stated)	none
COC(=O)c1ccccc1NC(=O)CS(=O)(=O)c1nnnn1-c1cccc2ccccc12	none
COc1ccc(-c2cc(=O)c3cc(OC(=O)Cc4ccccc4)ccc3o2)cc1	none
COc1ccc(-c2cc(=O)c3cc(OC(=O)c4ccc(OC)c(OC)c4)ccc3o2)cc1	none
CCCCN1C(=O)CCC(C(=O)O)C1c1cccs1 (configuration not stated)	none
Cc1c(C(=O)/C=C/N(C)C)nnn1-c1ccccc1	none
COC(=O)c1c2c(n3ccccc13)C(=O)c1ccccc1C2=O	Vaccinia pol inh 62
Cc1cc(=O)oc2cc(OCC(N)=O)ccc12	none
CCCCCCCCCCCCCCCC[n+]1ccccc1	Vaccinia pol inh 17
O=C(CNC(=S)N(Cc1ccccc1)Cc1cccs1)NC1CCCCC1	Vaccinia pol inh 77
Cc1ccc(C)n1C(CC(=O)O)c1ccsc1 (configuration not stated)	Vaccinia pol inh 73
COC(=O)c1ccccc1C(=O)c1ccccc1	none
c1cc[n+](C[n+]2ccccc2)cc1	none
CCCC(C(=O)O)N1C(=O)/C(=C/c2ccccc2Cl)SC1=S (configuration not stated)	Vaccinia pol inh 56
O=C(O)c1ccc(CS(=O)(=O)c2ccccc2)o1	Vaccinia pol inh 19
C=CCn1c(=O)sc2cc(NC(C)=O)ccc21	none
N#Cc1ccsc1NC(=O)c1ccc(Br)s1	none
Cc1cc(OCC(=O)NC(Cc2c[nH]c3ccccc23)C(=O)O)cc(C)c1Cl (configuration not stated)	Vaccinia pol inh 60
CN(C)CC(O)Cn1c2ccccc2c2ccccc21 (configuration not stated)	none
CC(NC(=O)c1c[nH]c2ccccc12)c1ccccc1 (configuration not stated)	none
Cc1ccc2c(c1)c(C)c(C)n2CC(O)CN1CCCCC1 (configuration not stated)	none
O=C(O)c1ccccc1-c1c2cc(Br)c(=O)cc-2oc2[c]([Hg])c(O)c(Br)cc12	Vaccinia pol inh 18
CCCC(C(=O)O)N1C(=O)/C(=C/c2ccc(C)cc2)SC1=S (configuration not stated)	none
CCOC(=O)C(C)n1nc(C)c2sc3ccccc3c2c1=O (configuration not stated)	none
COc1ccc(-c2ccnc(SCC(=O)c3ccc(Cl)cc3)n2)cc1	none
COc1ccc2nc(Nc3ccccc3)sc2c1	none
CC(C)CCNC(=O)c1ccc(CS(=O)(=O)c2ccc(Br)cc2)o1	none
CC(=O)Nc1ccc(N=Cc2ccc(OC(=O)c3cccnc3)cc2)cc1	none
Cc1sc(NC(=O)c2ccco2)c(C(c2cccnc2)N2CCCCC2)c1C (configuration not stated)	none
